Data on 56 molecules can be found in PubChem BioAssay AID1625 (Sanford-Burnham Center for Chemical Genomics, 2009).

The structures appear in SMILES notation. In all, about 190,000 compounds went through this assay and about 570 (0.3%) were called active.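 How the source made its calls: active means z-score above 3 at 5 µM with at least 500 cells counted in the well; inconclusive means wells under 500 cells, flagged as cytotoxic or low count; inactive means the rest.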 The entries come from a sample that favours actives as a whole.

This assay can be described thus: insulin promoter activators in MIN6 cells, imaging, high-content screening, mouse beta cells (AID 1625).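 On cell count: total cells summed across four imaged fields per well.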 To be noted: MIN6 insulin promoter-GFP reporter, at 5 µM; cell count: measured here: cytotoxicity, nuclei count; z-score: stronger effect = higher value.
In the case of `COc1ccc(-c2nc(CCNC(=O)c3ccc(Br)o3)cs2)cc1`, the cell count worked out at 1790 cells and the z-score is -0.21 (inactive).
For `Nc1nc(O)c(CC(=O)O)s1`, the cell count was found to be 1490 cells and the z-score is -0.64 (inactive).
As to `CCOc1ccc(NS(=O)(=O)c2cc(C)c(C)cc2C)cc1`, the cell count came to 1460 cells and the z-score was 0.61 (inactive).
Consider `CN1CCN(C(=O)/C(=C\c2cccs2)NC(=O)c2cccs2)CC1`, for which the cell count worked out at 1240 cells and the z-score is 6.06 (active).
For the molecule `CCC(C)N(C)C1CCN(C(=S)Nc2ccc(OC)cc2)CC1` (configuration not stated), the cell count was 1120 cells and the z-score is 0.62 (inactive).
Regarding `O=C(CC1Nc2ccccc2NC1=O)Nc1ccccc1NC(=O)CC1Nc2ccccc2NC1=O` (configuration not stated), the cell count turned out to be 1140 cells and the z-score was 0.1 (inactive).
For `CCc1ccc(NC(=O)N[C@H](C(=O)O)C(C)CC)cc1` (some centres not stated) the same measures were 978 cells and 0.03 (inactive).
Turning to `O=C(Cc1cccs1)Nc1nnc(C2CC2)s1`, the cell count is 1650 cells and the z-score is 1.57 (inactive).
`Cc1cccc(-n2c(C)cc(/C=N/NC(N)=S)c2C)c1`: the cell count was 1370 cells and the z-score is 0.39 (inactive).
For `CC1CCN(c2ccc([N+](=O)[O-])cc2C(N)=O)CC1`, the cell count was 1470 cells and the z-score is 0.15 (inactive).
Turning to `CCOc1ccc(-n2cnc3c(=O)[nH]c(N)nc32)cc1`, the cell count is 1510 cells and the z-score is -0.16 (inactive).
For `COc1ccc(C2C(C(=O)N3CCN(c4ccc(OC)cc4)CC3)c3ccccc3C(=O)N2C)cc1` (configuration not stated) the same measures were 1330 cells and -1.17 (inactive).
In the case of `Cc1ccc(-c2nnn(CC(=O)N(CCO)C(C(=O)NC(C)(C)C)c3ccncc3)n2)cc1` (configuration not stated), the cell count is 1330 cells and the z-score is -0.54 (inactive).
For the molecule `COc1ccccc1CNC(=O)CCn1c(=O)sc2ccccc21`, the cell count is 1300 cells and the z-score was -0.13 (inactive).
`COc1ccc(NS(=O)(=O)c2ccc(Oc3c(C#N)cccc3C#N)cc2)cc1`: the cell count was determined as 558 cells and the z-score is -2.43 (inactive).
As to `Cc1cc(/C=N/Nc2ccc([N+](=O)[O-])cn2)c(C)n1-c1cccc(C(=O)O)c1`, the cell count is 1080 cells and the z-score is -0.44 (inactive).
For `CCCCN(CCCC)CC(O)Cn1c2ccccc2c(=O)c2ccccc21` (configuration not stated) the same measures were 1110 cells and -0.27 (inactive).
Consider `Cc1cc(/C=N/n2cnnc2)c(C)n1-c1cccc(C(=O)O)c1`, for which the cell count is 1240 cells and the z-score was 4.18 (active).
For `COc1cc(SC)ccc1C(=O)Nc1cc(C)ccn1` the same measures were 1210 cells and 0 (inactive).
Taken in the same sequence, the figures for `Cc1ccccc1Cn1c2ccccc2c2cnn(CC(=O)NCc3ccco3)c(=O)c21` were 1130 cells and -0.15 (inactive).
For `C1=C(N2CCOCC2)/C(=C/c2nc3ccccc3[nH]2)CC1` the same measures were 905 cells and 3.43 (active).
For the molecule `O=S(=O)([N-]c1nc2ccccc2nc1-[n+]1ccc(Cc2ccccc2)cc1)c1ccc(Br)s1`, the cell count was 1020 cells and the z-score is -0.15 (inactive).
For `CCOC(=O)C1=C(N)N2C(=O)C(C)SC2=C(C(=O)OCC)C1c1cc(OC)c(OC)c(OC)c1` (configuration not stated), the cell count is 1120 cells and the z-score is -0.67 (inactive).
Regarding `CCCN(c1ccc(C)cc1)c1nc(=O)c2cccnc2s1`, the cell count is 1150 cells and the z-score is 0.79 (inactive).
Taken in the same sequence, the figures for `O=C(COC(=O)CNC(=O)c1ccco1)Nc1ccc(F)cc1` were 1320 cells and -0.26 (inactive).
For the molecule `COc1cccc(NCCC(=O)c2cccc([N+](=O)[O-])c2)c1`, the cell count is 1430 cells and the z-score is -0.59 (inactive).
Turning to `COc1ccc(OC)c(-c2csc(NC(=O)C3=NNC(=O)CC3)n2)c1`, the cell count is 1110 cells and the z-score was 1.47 (inactive).
Regarding `O=C1CCCCC(=O)c2ccccc2N1`, the cell count came to 1400 cells and the z-score is 0.07 (inactive).
On to `CCCn1nc2cc(C(=O)NCc3ccccc3)ccc2c1OCC`, for which the cell count is 1430 cells and the z-score was 4.73 (active).
Regarding `N/C(=N/O)c1cccn1Cc1ccccc1[N+](=O)[O-]`, the cell count came to 1470 cells and the z-score is 0.02 (inactive).
Regarding `O=C(CS(=O)(=O)Cc1ccccc1)NCC1CCCO1` (configuration not stated), the cell count is 1220 cells and the z-score is -0.17 (inactive).
With `CC(C)(C)c1ccc(CCC2OCC(CN3CCOCC3)O2)cc1` (configuration not stated), the cell count is 1070 cells and the z-score was -0.91 (inactive).
For the molecule `COc1ccc([N+](=O)[O-])cc1N(CC(O)CN(CC(C)C)CC(C)C)S(=O)(=O)c1ccc(C)cc1` (configuration not stated), the cell count was 984 cells and the z-score was 0.3 (inactive).
In the case of `O=C(NCCc1ccccn1)c1cccnc1Oc1ccc(Cl)cc1`, the cell count was determined as 1560 cells and the z-score was -0.11 (inactive).
With `CC1=C(C(N)=O)C(c2sccc2C)n2nnnc2N1` (configuration not stated), the cell count is 787 cells and the z-score was 1.11 (inactive).
Consider `CC(=O)Nc1nc(C)c(-c2csc(Nc3ccc(S(N)(=O)=O)cc3)n2)s1`, for which the cell count stood at 1500 cells and the z-score was -2.49 (inactive).
As for `Cc1cc2nc3c(=O)n(Cc4ccccc4)c(=O)[nH]c3nc2cc1N`, the cell count turned out to be 1490 cells and the z-score is 12.1 (active).
`O=C1CC(c2ccccc2)CC(O)=C1C=NCCN1CCOCC1` (configuration not stated): the cell count is 1300 cells and the z-score is -0.21 (inactive).
Take `CCOc1ccc(NC(=S)N2CCC(N(C)CC3CCCO3)CC2)cc1` (configuration not stated): the cell count was 1410 cells and the z-score is 3.59 (active).
As to `CC12CN(NC(=O)c3ccc(Cl)cc3)C3(C#N)CC1CCC23C` (configuration not stated), the cell count came to 1610 cells and the z-score is -0.1 (inactive).
For `OC(c1ccccc1)C(CN1CCOCC1)c1ccccc1` (configuration not stated), the cell count worked out at 1160 cells and the z-score is -0.19 (inactive).
With `CCOc1c(Nc2cccc(Cl)c2)c(=O)c1=O`, the cell count is 1030 cells and the z-score is 0.15 (inactive).
In the case of `CCN(CC)CCNCC(=O)Nc1ccc(Oc2ccccc2)cc1`, the cell count came out at 919 cells and the z-score is -0.39 (inactive).
Taken in the same sequence, the figures for `O=C(O)C#Cc1cccc2ccccc12` were 952 cells and -0.45 (inactive).
With `O=C(Nc1nnc(Cc2ccccc2)s1)c1cnccn1`, the cell count is 1430 cells and the z-score was 0.26 (inactive).
For `O=C(CSc1nnc(-c2ccc(NS(=O)(=O)c3ccccc3)cc2)o1)NCC1CCCO1` (configuration not stated), the cell count was 1210 cells and the z-score is 0.05 (inactive).
Regarding `N#C/C(=C/c1ccc(-c2ccccc2[N+](=O)[O-])o1)C(=O)NCCN1CCCCC1`, the cell count came to 1040 cells and the z-score was 0.44 (inactive).
For `Cc1ccc(-n2[nH]c(C)c(/C=N/NC(=O)c3cccc([N+](=O)[O-])c3)c2=O)cc1C`, the cell count is 1370 cells and the z-score is 0.35 (inactive).
In the case of `O=C1CN(C(=O)COC(=O)c2cnc(Cl)c(Cl)c2)c2ccccc2N1`, the cell count is 1340 cells and the z-score was 0.22 (inactive).
For `CCOc1cc2c(cc1OCC)C(C(=O)O)C(c1ccc(OC)c(O)c1)N(C)C2=O` (configuration not stated) the same measures were 1550 cells and 0.1 (inactive).
On to `O=C(CNC(=O)c1ccccc1)NCC(=O)OCC(=O)c1ccccc1`, for which the cell count is 1240 cells and the z-score is -0.32 (inactive).
Regarding `CC(C)CN(CC(C)C)CC(O)CN(c1ccccc1)S(=O)(=O)c1ccccc1[N+](=O)[O-]` (configuration not stated), the cell count came out at 1100 cells and the z-score is -1.15 (inactive).
On to `COc1ccc(-c2nnn(CC(=O)N(CCO)C(C(=O)NC3CCCC3)c3ccc(F)cc3)n2)cc1` (configuration not stated), for which the cell count came out at 941 cells and the z-score was 3.28 (active).
With `O=C(NCCCN1CCCCCC1)C1CC(=O)N(C2CCCC2)C1` (configuration not stated), the cell count amounted to 1560 cells and the z-score is 4.02 (active).
Regarding `Cc1ccc(OCC(=O)c2cc(C)n(Cc3ccco3)c2C)c([N+](=O)[O-])n1`, the cell count was 717 cells and the z-score is 0.32 (inactive).
For `COC(=O)c1sccc1NC(=O)COc1ccc(Cl)cc1` the same measures were 2220 cells and -0.38 (inactive).
